This is a sample that favours compounds with a hit; in the whole collection about 0.53% have one here.
IL2 activator: qHTS of IL-2 Activators | IL-2 activation reporter assay, cell-based qHTS; stimulated with anti-CD3/CD4/CD28 beads; in transgenic mouse T cells | activation, % (series mostly up to about 46 µM) | 360,000 tested, 0.065% active; in the data active = activation above about 50%; inconclusive = mostly about 30% to 49%; also: 0% is about no effect
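Screening format: compound pinned onto unstimulated transgenic mouse T cells, 60 min incubation, then anti-CD3/anti-CD4/anti-CD28 bead stimulation for 18 hours at 37 degrees C, followed by EGFP and DsRed detection.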
PKM2 act: qHTS Assay for Activators of Human Muscle isoform 2 Pyruvate Kinase; AID 1631, 2009; Potency, µM (highest dose often 57.5 µM), for inactives: top-dose activation, most hits filed as activators; purified PKM2, Kinase-Glo ATP luminescence, activation; response scale: 0% is enzyme alone, no compound; Pyruvate kinase PKM (Homo sapiens), P14618; 260,000 tested, 0.34% active; also: potency is read from the fitted curve at half-maximal effect; % is scaled to controls: 0 for no effect and ±100 for the full control effect; nearly all actives have a fitted effect of over 55% in size
Target sequence (P14618 whole entry, looked up, canonical isoform): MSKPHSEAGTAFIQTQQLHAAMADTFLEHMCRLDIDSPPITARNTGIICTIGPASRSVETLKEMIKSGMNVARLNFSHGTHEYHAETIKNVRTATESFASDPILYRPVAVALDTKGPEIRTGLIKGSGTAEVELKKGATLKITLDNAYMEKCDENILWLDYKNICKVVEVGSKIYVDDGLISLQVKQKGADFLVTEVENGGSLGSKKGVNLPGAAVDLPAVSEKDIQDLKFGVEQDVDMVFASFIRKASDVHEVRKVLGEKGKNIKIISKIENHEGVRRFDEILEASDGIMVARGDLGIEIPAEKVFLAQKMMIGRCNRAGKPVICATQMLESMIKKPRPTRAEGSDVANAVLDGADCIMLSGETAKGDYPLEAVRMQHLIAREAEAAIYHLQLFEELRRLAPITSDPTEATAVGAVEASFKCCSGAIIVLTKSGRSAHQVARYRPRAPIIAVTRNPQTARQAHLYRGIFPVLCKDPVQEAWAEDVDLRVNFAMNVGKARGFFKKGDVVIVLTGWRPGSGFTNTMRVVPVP
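hPK-M2, >95% pure; 0.1 mM ADP / 0.5 mM PEP final; imidazole pH7.2 buffer w/ 7 mM MgCl2, 50 mM KCl; 1 h RT; Kinase-Glo lum. Intermediate enzyme activity for dual inhibitor/activator qHTS.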
Vif-APOBEC3F blk: qHTS for Inhibitors of Vif-A3F Interactions: qHTS. HeLa A3F-eYFP + Vif (tagged APOBEC3F with the HIV-1 protein that degrades it), YFP fluorescence increase. AID 602313, 2012. Potency, µM (doses to about 46.1 µM), without a hit: top-dose activity, negative = active. 390,000 tested, 0.2% active; also: potency is read from the fitted curve at half-maximal effect; % of control where 0% means no effect; nearly all actives have a fitted effect of over 65% in size
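Fluorescence increase (Ex 488/Em 500-530) after overnight compound treatment at 37 deg C flags inhibition of Vif-driven A3F-eYFP loss in stable HeLa A3F-eYFP/Vif cells seeded overnight beforehand.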
Vif-APOBEC3G blk: qHTS for Inhibitors of Vif-A3G Interactions: qHTS | 410,000 tested, 0.076% active | AID 602310, 2012 | Potency, µM (top dose mostly 46.1 µM), without a hit: at the highest dose activity, negative = active, most hits filed as inhibitors | HeLa A3G-eYFP + Vif (tagged APOBEC3G with the HIV-1 protein that degrades it), YFP fluorescence, overnight; also: potency is read from the fitted curve at half-maximal effect; % is scaled to controls: 0 for no effect and ±100 for the full control effect; nearly all actives have a fitted effect of over 60% in size
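Read-out is eYFP fluorescence (Ex 488/Em 500-530) from Vif-expressing HeLa A3G-eYFP cells; more signal means A3G escaped Vif-mediated degradation. Cells plated overnight, compound pinned in, incubated overnight at 37 deg C.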
* marks the source's active call; other numbers are inactive results; ? = inconclusive; . = no result given. Unless noted, calls follow the shape of the dose curve; as a rule, active = well fitted curve in the direction sought with a large enough effect; inconclusive = small, poorly fitted or top-dose-only effect, or another doubt; inactive = no such curve, though single readings can be large; an effect the other way counts as inactive or inconclusive.

SMILES	IL2 activator	PKM2 act	Vif-APOBEC3F blk	Vif-APOBEC3G blk
Cc1ccc(S(=O)(=O)Nc2ccc(O)c3cccnc23)cc1	0.1	10µM*	-17.0%	-29.5%
O=C(NC(=S)Nc1cccc(NC(=S)NC(=O)c2ccccc2)c1)c1ccccc1	-0.4	.	-8.1%	-17.2%
CS(=O)(=O)Nc1ccc(C2=NN(C(=O)c3ccco3)C(c3ccccc3)C2)cc1 (stereo unspecified)	-0.6	14.1µM*	-3.6%	-2.1%
CC(C)(C)n1ncc2c(=O)n(Cc3ccc(Cl)cc3F)cnc21	.	.	.	-5.9%
CCOc1ccccc1NC(=O)c1c(NCc2cccs2)sc2c1CCCCC2	.	.	-12.3%	-3.4%
COc1cc2c3nnc(-c4ccc(F)cc4)c-3cn(Cc3ccccc3F)c2cc1OC	87.3*	-9.2%	25.1µM*	?
Cc1ccnc(NC(=S)NC(=O)/C=C/c2ccco2)c1	0.0	13.7%	-6.4%	7.94µM*
C=CCn1c(C)c(/C=C/c2cc[n+](C)cc2)c2ccccc21	122.4*	-4.3%	?	?
COc1ccccc1COC(=O)N/C=C/c1ccco1	-0.4	17.8µM*	?	-7.7%
COc1cccc(C(=O)NCCN2C(=O)S/C(=C/c3cccs3)C2=O)c1OC	0.2	16.1%	3.9%	-2.5%
C=C(C)Cn1c(=O)c2c(nc3n2CCN3c2ccc(F)cc2)n(C)c1=O	.	.	-0.4%	-0.3%
CC(C)c1ccc(Nc2c(-c3ccc(N(C)C)cc3)nc3cnccn23)cc1	.	.	0.5%	0.8%
O=C(CCCc1nc2ccccc2s1)N1CCN(c2ccccc2)CC1	-2.2	?	14.7%	-0.2%
N#Cc1c(C(F)(F)F)cc(-c2cccs2)nc1SCC(=O)Nc1ccc(Cl)cc1	.	.	?	10µM*
COc1ccc(Cn2c3ccc(OC)cc3c3nc4ccccc4nc32)cc1	266.8*	8.6%	?	-4.5%
Cc1ccc(-n2nnnc2SCn2nnc3ccccc3c2=O)cc1	0.1	19.6%	.	-1.5%
CCc1nnc(NC(=O)CSc2nc(C)c3c(c2C#N)CCCC3)s1	-2.1	10µM*	4.6%	?
Cc1ccc2cc(CN(CC(C)C)S(=O)(=O)c3cccc4nonc34)c(=O)[nH]c2c1	65.1*	.	-6.1%	1.6%
CCOc1c(Cl)cc(/C=N/NC(N)=S)cc1OC	-3.0	17.6%	11.2µM*	1.5%
Cc1ccc(S(=O)(=O)N2CCCC2)cc1[N+](=O)[O-]	0.0	6.1%	7.2%	-1.2%
COc1ccc(CNC(=O)C(C#N)c2nc3ccccc3nc2N2CCCC2)cc1 (stereo unspecified)	121.9*	-2.1%	?	-19.2%
O=C(O)Cc1sc(=O)[nH]c1O	-0.8	.	0.0%	1.3%
CCSc1nn(CC(=O)Nc2cccc(CC)c2)c(N)c1S(=O)(=O)c1ccccc1	.	.	0.3%	-16.7%
CCOC(=O)c1c(-c2cccs2)csc1NC(=O)COC(=O)c1c(C)noc1C	-2.1	14.1µM*	-5.8%	-3.8%
CCN1/C(=C/c2ccc3ccccc3[n+]2CCCS(=O)(=O)[O-])C=Cc2cc(C)ccc21	-0.6	.	7.0%	1.7%
SMILES	IL2 activator	PKM2 act	Vif-APOBEC3F blk	Vif-APOBEC3G blk
C=CCn1cc(/C=C/c2cc[n+](C)cc2)c2ccccc21	457.4*	-4.1%	?	?
CCOCCCNC(=O)/C(C#N)=C/c1ccc([N+](=O)[O-])o1	-1.1	-3.7%	12.6µM*	?
Cc1ccc(C(c2nnnn2Cc2ccccc2)N2CCN(Cc3ccncc3)CC2)cc1 (stereo unspecified)	.	.	.	-3.6%
CCc1ccc(NC(=O)CC2C(=O)N(c3ccc(OC)cc3)C(=O)N2Cc2cccs2)cc1 (stereo unspecified)	.	.	6.1%	-8.5%
CC(Oc1ccc(F)cc1)C(=O)N1CCC(c2nc3ccccc3s2)CC1 (stereo unspecified)	.	.	2.2%	-1.4%
Cc1cc(=O)oc2cc(OCC(=O)N3c4ccccc4CC3C)ccc12 (stereo unspecified)	-0.5	-5.9%	0.0%	3.98µM*
CCCC1=[N+](CC(=O)c2ccccc2)CCn2cccc21	0.7	-11.6%	0.6%	-5.9%
Cn1c(=O)n(C)c2cc(S(=O)(=O)Nc3cc(Cl)ccc3O)ccc21	3.5	12.6µM*	-20.5%	-14.3%
O=[N+]([O-])c1cc(S(=O)(=O)N2CCCC2)ccc1NCCc1ccccc1	0.9	3.16µM*	1.5%	0.7%
CN(C)c1ccc(/C=C/c2cc(/C=C/c3ccc(N(C)C)cc3)c3ccccc3n2)cc1	.	.	.	2.82µM*
CCc1nc2ccc(C(=O)N(C)CCCN(C)C)cn2c1N(C)Cc1cc2ccccc2s1	-0.7	.	.	-2.6%
Cc1ccc(SCC(=O)Nc2ccc(N3CCN(C)CC3)c(F)c2)c(C)c1	-1.9	-2.1%	0.3%	-3.7%
CCOc1cc(Br)c(/C=C2/C(=O)N(C)C(=S)N2CC(=O)OC)cc1OC	99.7*	1.3%	?	-6.8%
CCOC(=O)CN1C=C(c2ccc3ccccc3n2)C(C[N+](=O)[O-])c2ccccc21 (stereo unspecified)	7.7	23.7%	?	12.6µM*
CCCc1ccc(/C=C2\C(=O)c3ccccc3C(O)=C2C(=O)OCC)cc1	.	27.2%	.	.
CCN1C(=O)c2cccc3c(S(=O)(=O)Nc4nc(C)cs4)ccc1c23	0.8	3.98µM*	-6.7%	-16.4%
COc1ccccc1N1CCN(C(=O)c2cc3ccc4ccc(C)[nH]c4c3n2)CC1	.	.	2.7%	-3.5%
COc1ccc(NC(=O)CCn2cnnn2)cc1	.	.	3.9%	-3.1%
Cc1ccc(Cl)cc1NC(=O)CN(C)S(=O)(=O)c1ccc2c(c1)n(C)c(=O)c(=O)n2C	.	.	4.4%	-1.7%
CCOC(=O)c1c(-c2ccco2)csc1NC(=O)COC(=O)c1cnccn1	-3.5	.	-19.3%	-5.3%
O=C(NCc1ccccc1)c1cccc2c1C(=O)c1ccc(/C=C/c3ccccc3)cc1S2(=O)=O	10.2	.	10µM*	-30.4%
CN(C)c1ccc(/C=C/c2ccnc3ccc(-c4ccccc4)cc23)cc1	.	.	.	7.08µM*
Cn1c(N/N=C/c2c[nH]c3ccccc23)nc2ccccc21	-0.9	-14.6%	-4.4%	5.6%
Cn1nnnc1SCCNCc1ccccc1OCc1ccccc1Cl	1.5	-28.3%	6.6%	-0.5%
CCOC(=O)CN1C(=O)S/C(=C/c2ccc(N3CCCCC3)o2)C1=O	10.5	-1.9%	31.6µM*	5.7%
Cc1ccc2cc(CN(CC3CCCO3)S(=O)(=O)c3cccc4nsnc34)c(=O)[nH]c2c1 (stereo unspecified)	-3.9	-1.6%	-0.9%	-2.1%
COc1ccccc1N1CCN(C(=O)c2ccc(NS(=O)(=O)c3ccc(C)cc3)cc2)CC1	-0.5	8.91µM*	-9.4%	-1.4%
C=CCN1C(=O)/C(=C/c2ccc(OCC(=O)O)cc2)S/C1=N/c1nccs1	1.5	-12.1%	8.0%	0.6%
COc1cc(/C=C(/C(=O)c2cccs2)c2nc3ccccc3[nH]2)ccc1O	-0.7	7.2%	-15.4%	10µM*
